This note sets out measurements from ChEMBL document CHEMBL3988442, “University of Dundee, Small-Polar-MMV Screening Library” (2021).

Design in all cases: scale not given: direction of the effect not stated beside the values
The target in test [1] is Protein translocase subunit SecA (Escherichia coli (strain K12)) (UniProt P10408). Kind of test: Assay to Identify E. coli SecA ATPase Inhibitors. It is filed as functional. Particulars: 30 µM.
For test [2], the target named is T1, Ubiquitin-activating enzyme e1, putative (Leishmania donovani (strain BPK282A1)) (UniProt E9BSI1).
T1 sequence (whole entry): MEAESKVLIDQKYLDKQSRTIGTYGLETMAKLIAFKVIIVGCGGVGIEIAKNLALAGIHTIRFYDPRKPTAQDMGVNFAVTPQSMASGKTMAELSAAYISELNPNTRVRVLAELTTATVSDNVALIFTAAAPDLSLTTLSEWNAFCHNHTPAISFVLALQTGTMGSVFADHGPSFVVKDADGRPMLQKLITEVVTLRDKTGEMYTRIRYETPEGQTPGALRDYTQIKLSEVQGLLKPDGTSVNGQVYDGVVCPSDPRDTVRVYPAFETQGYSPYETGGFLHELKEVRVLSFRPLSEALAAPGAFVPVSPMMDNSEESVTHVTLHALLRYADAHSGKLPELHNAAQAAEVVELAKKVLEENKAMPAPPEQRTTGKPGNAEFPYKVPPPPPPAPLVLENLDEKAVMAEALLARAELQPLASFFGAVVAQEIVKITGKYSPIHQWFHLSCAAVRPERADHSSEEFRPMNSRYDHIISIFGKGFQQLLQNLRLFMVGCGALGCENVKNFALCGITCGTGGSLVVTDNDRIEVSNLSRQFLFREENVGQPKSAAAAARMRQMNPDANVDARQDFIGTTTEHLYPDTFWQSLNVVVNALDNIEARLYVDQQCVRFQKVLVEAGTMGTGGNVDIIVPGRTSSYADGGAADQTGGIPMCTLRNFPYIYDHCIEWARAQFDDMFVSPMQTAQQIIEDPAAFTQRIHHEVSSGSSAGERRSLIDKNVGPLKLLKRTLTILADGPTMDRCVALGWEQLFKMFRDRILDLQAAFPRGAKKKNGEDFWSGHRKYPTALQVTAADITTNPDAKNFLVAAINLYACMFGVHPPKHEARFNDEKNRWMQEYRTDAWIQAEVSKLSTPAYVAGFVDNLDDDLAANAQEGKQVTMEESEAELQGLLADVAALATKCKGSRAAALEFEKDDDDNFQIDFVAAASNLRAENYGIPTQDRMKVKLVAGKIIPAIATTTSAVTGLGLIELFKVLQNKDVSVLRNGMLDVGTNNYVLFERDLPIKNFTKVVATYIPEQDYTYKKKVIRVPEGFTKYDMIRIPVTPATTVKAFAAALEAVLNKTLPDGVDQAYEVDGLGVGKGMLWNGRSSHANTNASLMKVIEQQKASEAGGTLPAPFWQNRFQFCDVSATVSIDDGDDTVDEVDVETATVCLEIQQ
Kind of test: Leishmania donovani Ubiquitin Activating Enzyme (LdE1). It is filed as functional. Particulars: 30 µM.

Test [3] addresses AMP-activated protein kinase, AMPK (Homo sapiens) (UniProt P54646+O43741+P54619+Q9UGJ0+Q9Y478+Q13131+Q9UGI9). Kind of test: AMP-dependent Kinase enzyme assay. An in vitro enzyme assay that detects ADP turnover that is directly proportional to AMPK activity. This uses naive AMPK that is activated during the assay with MK-8722. It is filed as functional. Particulars: 30 µM.
Test [4] addresses Sialic acid-binding Ig-like lectin 9 (Homo sapiens) (UniProt Q9Y336). Kind of test: Hs-Siglec9 ALPHAscreen SOP 20170721. Particulars: 10 µM. (In general: In Alpha technology, singlet oxygen from a donor bead excites a nearby acceptor bead.)
A further test concerns Trypanosoma cruzi. The test is described as follows: Trypanosoma cruzi phosphomannomutase and mannose-1-phosphate guanylyltransferase assay. The test is classed as functional. To be noted: 10 µM.
In test [5] the target is T2, Arginase-2, mitochondrial (Homo sapiens) (UniProt P78540).
T2 sequence (whole entry): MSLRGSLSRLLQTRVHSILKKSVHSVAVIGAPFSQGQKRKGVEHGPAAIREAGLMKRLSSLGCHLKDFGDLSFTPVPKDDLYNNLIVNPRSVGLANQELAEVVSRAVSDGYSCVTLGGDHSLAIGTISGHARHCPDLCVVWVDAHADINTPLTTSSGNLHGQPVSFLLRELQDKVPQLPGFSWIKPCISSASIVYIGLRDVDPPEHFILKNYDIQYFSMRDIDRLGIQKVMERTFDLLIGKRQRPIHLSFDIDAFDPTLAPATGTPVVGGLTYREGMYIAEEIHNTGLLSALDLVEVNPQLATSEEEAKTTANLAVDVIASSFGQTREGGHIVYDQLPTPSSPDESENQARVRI
The test is described as follows: in vitro enzyme assay to detect the production of urea directly proportional to the activity of Arginase II. Further: in the data most compounds retested in dose-response had high values. To be noted: 33.3 µM. The test is classed as functional.

For test [6], the target named is T3, Proteasome subunit beta (Trypanosoma cruzi) (UniProt O96673).
T3 sequence (whole entry): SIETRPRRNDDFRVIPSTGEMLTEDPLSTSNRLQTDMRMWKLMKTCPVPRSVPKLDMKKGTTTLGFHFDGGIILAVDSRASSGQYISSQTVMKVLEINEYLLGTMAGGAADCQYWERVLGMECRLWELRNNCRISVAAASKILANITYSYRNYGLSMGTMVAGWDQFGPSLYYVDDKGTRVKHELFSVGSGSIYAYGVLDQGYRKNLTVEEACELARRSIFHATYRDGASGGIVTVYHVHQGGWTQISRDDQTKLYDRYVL
Kind of test: Trypanosoma cruzi proteasome chymotrypsin-like activity (TcProtChymo) assay. Further: in the data most compounds retested in dose-response had high values. It is filed as functional. To be noted: 9.37 µM.

For another test, the species on record is Homo sapiens. Kind of test: To identify inhibition of the IFN signalling (Jak-Stat) pathway via expression of an eGFP reporter gene under the control of an IFN-stimulated response element (ISRE) containing MxA promoter. The test is classed as functional. To be noted: 30 µM. For orientation: Reporter assays use an easily measured gene product as a stand-in for the process of interest.

The target in test [7] is T4, Tyrosyl-tRNA synthetase, putative (Trypanosoma cruzi (strain CL Brener)) (UniProt Q4DSP6).
T4 sequence (whole entry): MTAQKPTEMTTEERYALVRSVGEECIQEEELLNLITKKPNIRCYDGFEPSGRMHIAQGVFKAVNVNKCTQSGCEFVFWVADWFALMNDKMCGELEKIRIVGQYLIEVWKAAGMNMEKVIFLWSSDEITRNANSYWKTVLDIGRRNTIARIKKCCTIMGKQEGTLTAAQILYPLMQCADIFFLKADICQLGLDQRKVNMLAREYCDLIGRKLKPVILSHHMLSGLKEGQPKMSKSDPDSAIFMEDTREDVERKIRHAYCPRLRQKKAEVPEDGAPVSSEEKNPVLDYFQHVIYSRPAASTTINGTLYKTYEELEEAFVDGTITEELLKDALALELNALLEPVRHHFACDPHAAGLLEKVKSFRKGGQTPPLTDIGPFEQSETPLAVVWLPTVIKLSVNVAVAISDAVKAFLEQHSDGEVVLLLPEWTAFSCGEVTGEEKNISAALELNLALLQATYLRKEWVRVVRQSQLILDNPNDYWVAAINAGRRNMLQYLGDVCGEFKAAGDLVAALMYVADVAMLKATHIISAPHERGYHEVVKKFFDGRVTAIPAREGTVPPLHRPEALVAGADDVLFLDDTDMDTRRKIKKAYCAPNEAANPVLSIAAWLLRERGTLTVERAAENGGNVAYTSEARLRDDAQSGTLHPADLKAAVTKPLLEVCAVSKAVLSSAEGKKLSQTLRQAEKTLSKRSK
The test is described as follows: Trypanosoma cruzi tyrosyl tRNA synthetase (TcYRS) _High Tyrosine SOP. Further: in the data most compounds retested in dose-response had high values. It is filed as functional. Particulars: 30 µM.

Test [8] addresses T4, Tyrosyl-tRNA synthetase, putative (Trypanosoma cruzi (strain CL Brener)). Kind of test: Trypanosoma cruzi tyrosyl tRNA synthetase (TcYRS) SOP. It is filed as functional. To be noted: 30 µM.
Test [9] has as its target Chromo domain-containing protein 1 (Saccharomyces cerevisiae (strain ATCC 204508 / S288c) (Baker's yeast)) (UniProt P32657). The test is described as follows: ScCHD-1 Enzyme Inhibition Assay. Further: in the data most compounds retested in dose-response had high values. The test is classed as functional. Particulars: 30 µM.

The structures appear in SMILES notation. For some assays here: Potency and affinity values are given separately.

Protein translocase subunit SecA (Escherichia coli (strain K12)), sequence (P10408 whole entry): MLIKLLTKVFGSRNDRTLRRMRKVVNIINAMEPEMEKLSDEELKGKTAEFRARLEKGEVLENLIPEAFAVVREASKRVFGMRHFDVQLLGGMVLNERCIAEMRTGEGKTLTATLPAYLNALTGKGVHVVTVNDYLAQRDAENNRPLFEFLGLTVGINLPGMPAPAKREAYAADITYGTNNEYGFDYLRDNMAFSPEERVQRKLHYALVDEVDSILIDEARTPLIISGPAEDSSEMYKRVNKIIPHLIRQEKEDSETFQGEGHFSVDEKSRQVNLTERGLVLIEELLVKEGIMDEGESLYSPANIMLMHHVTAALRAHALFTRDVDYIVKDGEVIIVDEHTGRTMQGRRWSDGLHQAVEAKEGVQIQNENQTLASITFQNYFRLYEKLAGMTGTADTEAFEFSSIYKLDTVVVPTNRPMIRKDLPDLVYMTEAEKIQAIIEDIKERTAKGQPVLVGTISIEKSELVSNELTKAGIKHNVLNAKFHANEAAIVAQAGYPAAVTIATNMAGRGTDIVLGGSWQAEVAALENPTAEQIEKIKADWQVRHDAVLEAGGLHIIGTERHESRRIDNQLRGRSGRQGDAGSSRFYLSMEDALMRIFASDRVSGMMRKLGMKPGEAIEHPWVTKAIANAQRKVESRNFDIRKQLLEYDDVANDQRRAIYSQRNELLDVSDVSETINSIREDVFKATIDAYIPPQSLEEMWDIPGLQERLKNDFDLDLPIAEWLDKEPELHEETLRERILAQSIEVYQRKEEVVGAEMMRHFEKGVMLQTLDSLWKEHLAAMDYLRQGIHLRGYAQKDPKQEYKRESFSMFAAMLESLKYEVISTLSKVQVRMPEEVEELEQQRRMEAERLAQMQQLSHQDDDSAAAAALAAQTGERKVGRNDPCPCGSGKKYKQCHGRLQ
Sialic acid-binding Ig-like lectin 9 (Homo sapiens), sequence (Q9Y336 whole entry): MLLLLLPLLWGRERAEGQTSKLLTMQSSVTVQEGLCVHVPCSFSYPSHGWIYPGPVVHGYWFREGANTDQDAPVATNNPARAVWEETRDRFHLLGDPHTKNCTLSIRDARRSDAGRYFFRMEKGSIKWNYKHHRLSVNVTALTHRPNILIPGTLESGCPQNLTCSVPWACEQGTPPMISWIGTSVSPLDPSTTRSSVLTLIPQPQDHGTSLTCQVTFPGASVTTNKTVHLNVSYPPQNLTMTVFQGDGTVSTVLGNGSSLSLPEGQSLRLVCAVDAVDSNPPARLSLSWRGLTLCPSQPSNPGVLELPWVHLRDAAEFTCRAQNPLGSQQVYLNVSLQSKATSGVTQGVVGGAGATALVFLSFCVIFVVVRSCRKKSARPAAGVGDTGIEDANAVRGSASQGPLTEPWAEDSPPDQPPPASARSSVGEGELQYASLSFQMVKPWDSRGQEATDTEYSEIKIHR
Chromo domain-containing protein 1 (Saccharomyces cerevisiae (strain ATCC 204508 / S288c) (Baker's yeast)), sequence (P32657 whole entry, the tested form may be a part): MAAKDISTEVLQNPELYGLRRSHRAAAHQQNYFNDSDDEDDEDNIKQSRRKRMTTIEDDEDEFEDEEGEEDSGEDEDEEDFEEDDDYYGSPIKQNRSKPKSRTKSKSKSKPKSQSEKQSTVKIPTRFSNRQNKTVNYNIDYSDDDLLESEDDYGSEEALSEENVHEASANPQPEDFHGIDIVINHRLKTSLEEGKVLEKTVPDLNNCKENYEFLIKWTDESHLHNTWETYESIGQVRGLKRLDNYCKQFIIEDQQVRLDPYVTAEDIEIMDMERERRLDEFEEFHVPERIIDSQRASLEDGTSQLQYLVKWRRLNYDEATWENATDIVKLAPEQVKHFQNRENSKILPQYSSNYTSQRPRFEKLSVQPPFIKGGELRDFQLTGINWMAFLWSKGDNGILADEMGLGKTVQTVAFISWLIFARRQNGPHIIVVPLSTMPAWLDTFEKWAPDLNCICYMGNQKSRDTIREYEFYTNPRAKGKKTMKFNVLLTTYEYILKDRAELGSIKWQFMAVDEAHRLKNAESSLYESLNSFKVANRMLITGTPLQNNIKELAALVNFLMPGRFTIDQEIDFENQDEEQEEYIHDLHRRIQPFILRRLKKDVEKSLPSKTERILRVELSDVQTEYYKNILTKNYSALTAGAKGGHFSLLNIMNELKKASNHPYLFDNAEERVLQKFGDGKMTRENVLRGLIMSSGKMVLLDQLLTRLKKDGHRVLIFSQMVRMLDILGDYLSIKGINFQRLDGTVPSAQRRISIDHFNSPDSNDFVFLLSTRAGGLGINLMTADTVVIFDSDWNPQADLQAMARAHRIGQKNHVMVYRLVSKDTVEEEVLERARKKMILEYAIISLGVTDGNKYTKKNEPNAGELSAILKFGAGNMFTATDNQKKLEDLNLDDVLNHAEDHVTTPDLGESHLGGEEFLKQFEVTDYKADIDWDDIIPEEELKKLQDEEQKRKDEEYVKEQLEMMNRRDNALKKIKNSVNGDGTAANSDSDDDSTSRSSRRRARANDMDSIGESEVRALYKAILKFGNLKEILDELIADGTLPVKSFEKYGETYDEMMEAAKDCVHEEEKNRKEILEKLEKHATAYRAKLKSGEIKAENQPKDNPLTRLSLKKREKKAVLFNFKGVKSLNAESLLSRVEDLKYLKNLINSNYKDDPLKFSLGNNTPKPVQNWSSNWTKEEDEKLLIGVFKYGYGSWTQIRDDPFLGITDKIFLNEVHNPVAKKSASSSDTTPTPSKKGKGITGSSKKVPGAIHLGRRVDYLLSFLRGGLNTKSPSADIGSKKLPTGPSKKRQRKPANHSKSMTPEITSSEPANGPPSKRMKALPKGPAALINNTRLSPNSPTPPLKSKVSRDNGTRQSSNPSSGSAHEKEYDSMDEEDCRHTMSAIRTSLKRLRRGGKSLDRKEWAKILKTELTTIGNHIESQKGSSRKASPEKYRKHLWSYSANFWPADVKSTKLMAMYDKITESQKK

As to `COc1ccccc1CC1CCCN(CC(N)=O)C1` (stereo not given), the Percent Effect is -0.0936% in test [1]; 7.79% in [2]; 0.0164% in [3]; 9.64% in [4]; 0.0979% with Trypanosoma cruzi; 2.32% in test [5]. Further, the Percent Effect is -0.889% in test [6]; -0.966% in the test listed under Homo sapiens; 2.86% in test [7]; 9.41% in test [8]; -6.07% in test [9].

In the case of `Cn1cc(CN2CC3(CCN(C(=O)c4ccoc4)C3)C2)cn1`, the Percent Effect in [1] is -1.29%; in test [2], -2.74%; in [3], 4.12%; in [4], -0.00343%; with Trypanosoma cruzi it was -3.77%; in test [5], -1.6%. For the same compound, the Percent Effect was 10.2% in [6]; 15.8% in the test filed under Homo sapiens; -1.04% in test [7]; -1.24% in [8]; -6.08% in [9].

`CC(C)c1nnc2n1CCN(CC(=O)Nc1nncs1)C2`: the Percent Effect in [1] was -0.203%; in test [2], 13%; in test [3], 1.97%; in [4] it was -3.59%; in the test with Trypanosoma cruzi, 5.19%; in [5], 5.68%. Moreover, the Percent Effect in test [6] is 8%; in the test filed under Homo sapiens it was -15.7%; in [7] it was 2.86%; in [8], 14.1%; in [9] it was -14.6%.

With `Cc1ccccc1CN1CCN(CC(=O)Nc2cccnc2)CC1`, the Percent Effect is -3.14% in [1]; 15.6% in test [2]; -360% in test [3]; -1.61% in [4]; 6.95% in the test with Trypanosoma cruzi; 3.58% in [5]. In addition, the Percent Effect in test [6] was 11.1%; in the test filed under Homo sapiens, 12.5%; in test [7], 4.76%; in test [8], 18.8%; in test [9] it was -2.58%.

As to `COCCCN(CCOC)C(=O)Nc1ccc(C)cc1C`, the Percent Effect is -4.88% in [1]; -7.89% in test [2]; -30.8% in [3]; -2.12% in [4]; -2.63% in the test on Trypanosoma cruzi; 3.55% in [5]. In addition, the Percent Effect in test [6] is 2.01%; in the test filed under Homo sapiens, -18.5%; in test [7], -2.13%; in test [8] it was -2.6%; in test [9] it was 6.01%.

Regarding `O=C(CCn1cncn1)NC1(c2cccc(Br)c2)CCC1`, the Percent Effect in test [1] is -3.55%; in [2] it was 20.8%; in test [3] it was 1.67%; in [4] it was 13.7%; with Trypanosoma cruzi it was 3.44%; in [5], 1.38%. Further, the Percent Effect was 10.5% in test [6]; -1.82% in the test listed under Homo sapiens; 3.23% in test [7]; 16.1% in test [8]; -9.17% in [9].

Take `CS(=O)(=O)N1CCCC12CCCN(S(=O)(=O)c1cc(F)cc(F)c1)C2` (stereo not given): the Percent Effect was -5.6% in test [1]; -8.11% in test [2]; 3.16% in test [3]; -10% in test [4]; -3.23% in the test on Trypanosoma cruzi; -2.23% in test [5]. The Percent Effect was 10% in test [6]; 14.4% in the test filed under Homo sapiens; 0% in test [7]; -1.24% in test [8]; -0.985% in [9].

With `c1cc(CNCc2ccc3c(c2)CCO3)cc(N2CCOCC2)n1`, the Percent Effect was -6.07% in test [1]; 5.41% in [2]; -3.9% in test [3]; -3.3% in test [4]; -3.03% with Trypanosoma cruzi; 0.744% in test [5]. For the same compound, the Percent Effect is 6.27% in test [6]; 2.63% in the test filed under Homo sapiens; 2.15% in [7]; 6.17% in [8]; -4.71% in [9].

For the compound `Cc1nc(CNC(C)c2ccc(OCC(=O)NC3CC3)cc2)cs1` (stereo not given), the Percent Effect is -1.09% in [1]; 19% in test [2]; -0.957% in test [3]; -2.32% in test [4]; -2.15% in the test on Trypanosoma cruzi; -8.82% in test [5]. The Percent Effect in [6] was 23.8%; in the test listed under Homo sapiens, 3.09%; in test [7], 4.17%; in [8] it was -48.1%; in test [9] it was -24.3%.

For the compound `Cc1nc(C2CCCN(C(=O)c3sccc3C3CC3)C2)no1` (stereo not given), the Percent Effect is -1.32% in [1]; -1.39% in [2]; -29% in [3]; -2.96% in test [4]; -0.486% in the test on Trypanosoma cruzi; -0.442% in test [5]. Besides, the Percent Effect in test [6] is 11.9%; in the test filed under Homo sapiens, 5.93%; in test [7], 0%; in [8], 0%; in test [9], -0.247%.
